Measured values from PubChem BioAssay (Tox21).
Inconclusive results are not listed. Activity calls are given as the source filed them. The call rests on the fitted dose curve; in most records, active means well fitted cell-killing curve with a large enough effect in the repeat runs; inconclusive means weak or mixed curves, or effect the other way; inactive means no such curve, though single readings can be large or run the other way.

assay: qHTS assay to identify small molecule antagonists of the glucocorticoid receptor (GR) signaling pathway - cell viability counter screen (AID 720693); settings: GR-bla HeLa viability, CellTiter-Glo luminescence, 18 h, with 5 nM dexamethasone present; series mostly up to 58.5 µM; viability change, negative = cytotoxic: at the top concentration; further: nearly all actives have a fitted effect of over 55% in size
Source text: National Center for Advancing Translational Sciences [NCATS]
NIH Chemical Genomics Center [NCGC]
U.S. Environmental Protection Agency [EPA]
National Institutes of Environmental Health Sciences [NIEHS]
National Toxicology Program [NTP]
U.S. Food and Drug Administration [FDA]
The Glucocorticoid receptor (GR) is one of the members of the nuclear receptor family of ligand-dependent transcription factors. GR plays a critical role in carbohydrate, protein and lipid metabolisms and programmed cell death. CellSensor GR-bla HeLa cell line (Invitrogen) contains a beta-lactamase reporter gene under the control of the glucocorticoid response element stably integrated into HeLa cells, a cervical cancer cell line that expresses glucocorticoid receptor. The activation of the reporter gene under culture conditions can be detected by fluorescence intensity. This cell line has been used to screen the Tox21 10K compound library and to identify the compounds that inhibit the GR signaling. The cytotoxicity of the Tox21 compound library against the GR-bla HeLa cell line was tested in parallel by measuring the cell viability using CellTiter-Glo assay in the same wells.
Tox21 Assay Protocol Summary:
The GR-bla HeLa cells were dispensed at 1500 cells/5 ul/well in 1536-well black wall/clear bottom plates using a Multidrop Combi (ThermoFisher Scientific, Waltham, MA) dispenser. After the assay plates were incubated at a 37 C/5% CO2 incubator for 4 hours, 23 nL of compounds dissolved in DMSO, positive controls or DMSO only was transferred to the assay plate by a pintool station (Kalypsys, San Diego, CA), followed by addition of 1 uL of dexamethasone (5 nM, final concentration in the well). The plates were incubated at 37 C for 18 hours. After 1 uL of LiveBLAzerTM B/G FRET substrate was added using a Flying Reagent Dispenser (Aurora Discovery, San Diego, CA), the plates were incubated at room temperature (RT) for 2 hours, and fluorescence intensity was measured by an Envision plate reader (PerkinElmer, Shelton, CT). After measurement of bla assay, 3 ul CellTiter-Glo (Promega, Madison, WI) was added to measure the cytotoxicity and the plates were then incubated at RT for 30 min. The luminescence was measured using a ViewLux (Perkin Elmer) plate reader.
On the % scale 0 is the no-effect control and ±100 the full control effect; potency means the concentration at half of the fitted maximal effect.

Row | SMILES | viability change, negative = cytotoxic | Potency
1 | COc1ccc([C@@H]2Sc3ccccc3N(CCN(C)C)C(=O)[C@@H]2OC(C)=O)cc1 | -8.92% (inactive) | 
2 | Cn1c(NCCN(CCO)CCCc2ccc([N+](=O)[O-])cc2)cc(=O)n(C)c1=O | -13.4% (inactive) | 
3 | CC[C@@H]1C[C@H](N(Cc2cc(C(F)(F)F)cc(C(F)(F)F)c2)C(C)=O)c2cc(C(F)(F)F)ccc2N1C(=O)OC(C)C | 5.28% (inactive) | 
4 | O=S(=O)(O)c1ccc(O)c2ncccc12 | 2.44% (inactive) | 
5 | CNCC[C@@H](Oc1ccccc1C)c1ccccc1 | 14.8% (inactive) | 
6 | CCN(CC)CCOc1ccc2c(c1)C(=O)c1cc(OCCN(CC)CC)ccc1-2 | 15.4% (inactive) | 
7 | Cn1c(N)nc2nc[nH]c2c1=O | 21.3% (inactive) | 
8 | OC(CCN1CCCCC1)(c1ccccc1)C1CCCCC1 (stereo not given) | 2.31% (inactive) | 
9 | O=C(O)[C@@H]1[C@H]2C[C@H]3c4[nH]c5ccccc5c4CCN3C[C@@H]2CC[C@@H]1O | 22.7% [at 27 µM] (inactive) | 
10 | COc1ccc(OC)c(OC)c1 | -0.471% (inactive) | 
11 | SC1CCCC1 | 18.3% (inactive) | 
12 | CC(=O)O[C@H]1C[C@@H]2CC[C@@H]3[C@H](CC[C@@]4(C)[C@H]3C[C@H]([N+]3(C)CCCCC3)[C@@H]4OC(C)=O)[C@@]2(C)C[C@@H]1N1CCCCC1 | -1.18% (inactive) | 
13 | CCCCCCCCCC(=O)OCC | -3.88% (inactive) | 
14 | C[C@@H](C1=C(CCN(C)C)Cc2ccccc21)c1ccccn1 | 8.13% (inactive) | 
15 | NCCCOCCOCCOCCCN | -0.996% (inactive) | 
16 | CC(=O)[C@@]1(O)CC[C@H]2[C@@H]3C[C@H](C)C4=CC(=O)CC[C@]4(C)[C@H]3CC[C@@]21C | -1.28% (inactive) | 
17 | Cc1ccc(C(N)=O)cc1N | -2.48% (inactive) | 
18 | N#Cc1c(F)cccc1F | 8.56% (inactive) | 
19 | CCCC(C)C | 23.1% [at 78.9 µM] (inactive) | 
20 | C=CCCCCCC | -7.55% (inactive) | 

Row | SMILES | viability change, negative = cytotoxic | Potency
21 | Cc1occc1S | 0.774% (inactive) | 
22 | CCCCCc1ccc(N)cc1 | 0.88% (inactive) | 
23 | CC(C)CCCC(C)CCO (stereo not given) | 3.31% (inactive) | 
24 | O=C(Nc1ccccc1)OCC(CN1CCCCC1)OC(=O)Nc1ccccc1 (stereo not given) | 10.5% [at 27 µM] (inactive) | 
25 | C[Si](C)O[Si](C)(C)O[Si](C)(C)O[Si](C)C | -2.67% (inactive) | 
26 | C1=Cc2ccccc2C1 | -0.91% (inactive) | 
27 | Cc1ccc2c(ccc3ccccc32)c1 | 8.24% [at 78.9 µM] (inactive) | 
28 | CC(=O)OC/C=C/c1ccccc1 | 17.5% (inactive) | 
29 | CC(=O)CC(=O)c1ccccc1 | -16.1% [at 78.9 µM] (inactive) | 
30 | C=CC(=O)OCCOC(=O)CCC(=O)O | 8.47% (inactive) | 
31 | CN1CCC(=C2c3ccccc3CCc3sccc32)CC1 | 6.96% (inactive) | 
32 | COc1ccc2[nH]c(S(=O)Cc3ncc(C)c(OC)c3C)nc2n1 (stereo not given) | -17.4% (inactive) | 
33 | CN(c1nccc(=O)[nH]1)C1CCN(c2nc3ccccc3n2Cc2ccc(F)cc2)CC1 | 11.1% (inactive) | 
34 | COc1ccccc1OC(=O)Oc1ccccc1OC | -1.15% (inactive) | 
35 | CCCCCCc1ccc(N)cc1 | -9.16% (inactive) | 
36 | CC(C)NCC(O)COc1ccc(CC(N)=O)cc1 (stereo not given) | -0.75% (inactive) | 
37 | NC(N)=NN=C(/C=C/c1ccc([N+](=O)[O-])o1)/C=C/c1ccc([N+](=O)[O-])o1 |  | 5.35 µM (active)
38 | Nc1nc(CC(=O)O)cs1 | 0.407% [at 78.9 µM] (inactive) | 
39 | CC(C)(C)C1CCCCC1O (stereo not given) | -0.786% (inactive) | 
40 | CCOC(=O)CC(=O)c1cc(F)c(Cl)nc1Cl | -1.52% [at 78.9 µM] (inactive) | 
